Experimental findings from PubChem BioAssay (EPA / NIEHS) are described below.

The source made the active and inactive calls. The calls were made as follows: active = hit-call score of the fitted dose curve at least 0.9, where 1 is the maximum; inactive = score below 0.9.

The test in a line: ATG_PBREM_CIS: Attagene CIS-FACTORIAL HepG2 Assay for human Phenobarbital-responsive Enhancer Module (PBREM) (AID 2282955). Conditions: HepG2 PBREM cis-reporter, Attagene multiplexed transcription; actives raise or lower the signal. An outline of the steps:
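HepG2 cells transiently transfected with multiple cis-regulated reporter transcription units; endogenous factor activity at the PBREM element measured as reporter mRNA 24 h after dosing, via RT-PCR and capillary electrophoresis of fluorescent fragments; bidirectional fitting versus DMSO.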
With `NC(=O)C(F)(F)C(F)(F)C(F)(F)C(F)(F)F`, the result was inactive. The same measure, in the same setting: next, `O=P(O)(O)OCCC(F)(F)C(F)(F)C(F)(F)C(F)(F)C(F)(F)C(F)(F)F`: “inactive”. As to `CC(=O)Nc1ccc(N=Nc2cc(C)ccc2O)cc1`, the AC50 was 49.4 µM (active).

As to `CCCCCCC(C)OC(=O)CCCCC(=O)OC(C)CCCCCC` (stereo not drawn), the outcome was inactive. Regarding `CC(Cc1ccc(O)c(O)c1)C(C)Cc1ccc(O)c(O)c1` (stereo not drawn), the AC50 is 9.19 µM (active). `FC(F)(F)C(F)(F)C(F)(F)C(F)(F)C(F)(F)C(F)(F)C(F)(F)C(F)(F)CCS`: the result was inactive. `FC(F)(Br)C(F)(F)C(F)(F)C(F)(F)C(F)(F)C(F)(F)Br`: the outcome was inactive. On to `OCC(F)(F)C(F)(F)C(F)(F)C(F)(F)C(F)(F)C(F)F`, for which the result was inactive.

For the compound `COC(=O)CCC(F)(F)C(F)(F)C(F)(F)C(F)(F)F`, the result was inactive.

For the compound `FC(F)(F)C(F)(F)C(F)(F)N(C(F)(F)C(F)(F)C(F)(F)F)C(F)(F)C(F)(F)C(F)(F)F`, the result was inactive.

`FC(F)(F)C(F)(F)C(F)(F)C(F)(F)C(F)(F)C(F)(F)C(F)(F)C(F)(F)F`: the outcome was inactive. Turning to `c1ccc(-c2ccccc2-c2ccccc2)cc1`, the result was inactive. For the compound `CCO[Si](CCC(F)(F)C(F)(F)C(F)(F)C(F)(F)C(F)(F)C(F)(F)F)(OCC)OCC`, the result was inactive. As to `FC(F)(I)C(F)(F)C(F)(F)C(F)(F)I`, the outcome was inactive. As to `CCCCCCCCC(F)(F)C(F)(F)C(F)(F)C(F)(F)C(F)(F)C(F)(F)F`, the outcome was inactive. In the case of `FC(F)(F)C(F)(F)CNCC(F)(F)C(F)(F)F`, the outcome was inactive. For `CC/C=C\CCOC(=O)c1ccccc1`, the outcome was inactive. As to `O=S(=O)(OCCOC(F)(F)F)C(F)(F)F`, the result was inactive.
